Screening data as filed in PubChem BioAssay.
Only some compounds are listed: those with a hit (about 0.72% of all), similar ones and a draw of the others.
Phagocytosis inh: macrophage phagocytosis inhibition. J774A.1 macrophage IgG-bead phagocytosis, imaging. inhibition, % at 5 µM. actives 0.07% (n = 110,000);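 active means inhibition above the mean of the plate negative controls plus 5 SD, cut at about 13% in these data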;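 further: phagocytic index as fraction of beads internalized from green versus red external bead signal; plate controls were DMSO negative control for no effect and cytochalasin-D positive control for full effect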
MRP reversal: MRP-mediated drug resistance reversal; actives 0.04% (n = 85,000); differential viability (reversal), % at 10 µM; H69AR cells + 2 uM doxorubicin, CellTiter-Glo, 72 h; AID 602;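 active means viability drop by adding the cancer drug above about 55%, with treated viability meeting a 40% cutoff, limit read from the data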;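 further: viability without doxorubicin minus viability with 2 µM doxorubicin for each compound; larger differential means the compound sensitizes cells more to doxorubicin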
MRP-1 activ: MRP-1 activation; actives 0.61% (n = 140,000); viability increase, % at 10 µM; H69AR cells + doxorubicin, viability rescue, CellTiter-Glo;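 active means viability gain under doxorubicin at or above a set limit, the compound median plus 3 SD, cut at about 4.7% in these data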;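 further: MRP-1 overexpressing cells given doxorubicin 25 µM after compound pretreatment; 18-22 h compound pretreatment then 72 h with doxorubicin before readout; 0% = doxorubicin-only wells and 100% = vehicle-treated cells without doxorubicin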
The depositor's hits bear a star; . = not tested or not shown; + = active, no number.

SMILES | Phagocytosis inh | MRP reversal | MRP-1 activ
O=C(Nc1ccccc1Br)C1CCN(C(=O)Cc2ccccc2)CC1 | -1 | . | 0
CC(=O)Nc1nc(C)c(Oc2ccc(Cl)cc2Cl)c(=O)[nH]1 | -5 | 25 | 32*
CCN(CC)c1ccc(C(=O)OCC(=O)Nc2cccc(S(=O)(=O)NC3=NCCCCC3)c2)cc1 | 0 | . | -2
Cn1cnnc1SCC(=O)Nc1ccccc1 | . | 0 | 3
O=C(Nc1ccccc1C(F)(F)F)N1CCC(n2c(=O)[nH]c3ccccc32)CC1 | . | . | -4
Cc1sc2nc(SCC(=O)N3CCN(CCO)CC3)n(-c3ccccc3)c(=O)c2c1C | + | -14 | -1
CCn1c(SCc2ccc([N+](=O)[O-])cc2)nnc1C(C)NC(=O)c1ccc(C)cc1 (configuration not stated) | -10 | . | -1
CCCCCOc1ccc(OC(=O)c2ccncc2)cc1 | . | -29 | -1
Cc1cc(NC(=O)c2cc(C(C)C)on2)nn1Cc1ccc(Cl)cc1 | 0 | -8 | 6.7*
O=C(CCNC(=O)Cn1ccc2ccccc2c1=O)NCCc1ccccc1Cl | 7 | . | 5.1*
COC(=O)C1=C(C)N=C2SCCC(=O)N2C1c1ccc(C(=O)OC)cc1 (configuration not stated) | 0 | 14 | -3
